Source: the supplement of paper PMC10849652
The full data set covers some 8,800 targets. This sample favours those with a hit. About 0.5% of all pairs of compound and target were hits. Values without a mark were called inactive.

Key:
Assay in all cases: log2 fold change, soluble protein after heating vs DMSO (PISA); higher = thermal stabilisation; K562 lysate, 10 uM; active = over 0.2 and 3.5 SD of the protein, either way, in both replicates (recomputed)
[1] = compound: NCC(=O)Nc1ccc(-n2nc(C(F)(F)F)cc2-c2ccc3c(ccc4ccccc43)c2)cc1
Method in brief: (§1)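 Thermal stability, expressed as log-two fold change relative to solvent controls, is given from duplicates. Crude K562 extract in PBS pH 7.4 with 1 mM MgCl2, at 1 mg/mL protein, was treated with 10 μM compound for 30 min and heated in aliquots for 3 min across 48°C-58°C. After pooling, adjustment to 0.5% NP-40 at 4°C and centrifugation at 21,000xg for 90 min, supernatant protein was measured by TMTpro 16plex LC-MS/MS with channel sums equalised.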

[2] = compound: O=C(CCCCCCC(=O)Nc1ccccc1)NO [vorinostat]
Method in brief: as §1

[3] = compound: O=C(O)c1ccc2c(c1)nc(Nc1cccc(Cl)c1)c1ccncc12 [silmitasertib]
Method in brief: as §1

[4] = compound: O=C1NC(=O)C(c2cnc3ccccn23)=C1c1cn2c3c(cc(F)cc13)CN(C(=O)N1CCCCC1)CC2
Method in brief: as §1

[5] = compound: c1cn2cc(-c3ccc4cn[nH]c4c3)nc(Nc3ccc(N4CCOCC4)cc3)c2n1 [entospletinib]
Method in brief: as §1

Sequence of UniProt P55211 (P55211 whole entry, looked up): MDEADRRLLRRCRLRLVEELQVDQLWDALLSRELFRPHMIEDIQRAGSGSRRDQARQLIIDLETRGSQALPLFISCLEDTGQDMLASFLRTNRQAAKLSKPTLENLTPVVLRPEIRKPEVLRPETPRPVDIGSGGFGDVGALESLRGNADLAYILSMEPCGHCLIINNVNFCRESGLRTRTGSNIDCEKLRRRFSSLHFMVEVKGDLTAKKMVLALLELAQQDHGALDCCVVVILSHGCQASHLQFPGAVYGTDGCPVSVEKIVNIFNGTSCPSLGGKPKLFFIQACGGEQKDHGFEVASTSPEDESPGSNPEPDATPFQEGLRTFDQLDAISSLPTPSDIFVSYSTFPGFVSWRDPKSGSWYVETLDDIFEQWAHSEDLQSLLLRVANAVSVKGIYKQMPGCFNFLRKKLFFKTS
Sequence of UniProt P22676 (P22676 whole entry, looked up): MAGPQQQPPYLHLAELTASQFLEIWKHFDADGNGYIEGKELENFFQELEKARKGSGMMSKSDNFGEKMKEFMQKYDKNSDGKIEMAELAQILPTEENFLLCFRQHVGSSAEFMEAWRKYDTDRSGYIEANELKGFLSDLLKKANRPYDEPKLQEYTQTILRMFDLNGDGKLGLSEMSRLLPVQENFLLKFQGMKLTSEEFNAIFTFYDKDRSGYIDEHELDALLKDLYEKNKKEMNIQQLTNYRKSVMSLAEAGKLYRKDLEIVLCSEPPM
Sequence of UniProt P30307 (P30307 whole entry, looked up): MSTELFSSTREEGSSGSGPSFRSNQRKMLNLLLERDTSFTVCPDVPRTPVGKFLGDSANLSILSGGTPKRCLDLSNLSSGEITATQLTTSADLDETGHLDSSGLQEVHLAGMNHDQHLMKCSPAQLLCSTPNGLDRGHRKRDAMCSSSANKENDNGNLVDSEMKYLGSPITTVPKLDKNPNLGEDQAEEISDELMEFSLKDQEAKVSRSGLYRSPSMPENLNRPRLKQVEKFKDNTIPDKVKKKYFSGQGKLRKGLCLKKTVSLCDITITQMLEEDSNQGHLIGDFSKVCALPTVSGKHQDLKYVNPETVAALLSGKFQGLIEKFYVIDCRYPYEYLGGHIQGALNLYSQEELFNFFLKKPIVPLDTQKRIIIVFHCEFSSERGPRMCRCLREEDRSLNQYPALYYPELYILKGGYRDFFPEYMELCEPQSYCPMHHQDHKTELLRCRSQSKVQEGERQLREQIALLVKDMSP
Sequence of UniProt Q8IWZ6 (Q8IWZ6 whole entry, looked up): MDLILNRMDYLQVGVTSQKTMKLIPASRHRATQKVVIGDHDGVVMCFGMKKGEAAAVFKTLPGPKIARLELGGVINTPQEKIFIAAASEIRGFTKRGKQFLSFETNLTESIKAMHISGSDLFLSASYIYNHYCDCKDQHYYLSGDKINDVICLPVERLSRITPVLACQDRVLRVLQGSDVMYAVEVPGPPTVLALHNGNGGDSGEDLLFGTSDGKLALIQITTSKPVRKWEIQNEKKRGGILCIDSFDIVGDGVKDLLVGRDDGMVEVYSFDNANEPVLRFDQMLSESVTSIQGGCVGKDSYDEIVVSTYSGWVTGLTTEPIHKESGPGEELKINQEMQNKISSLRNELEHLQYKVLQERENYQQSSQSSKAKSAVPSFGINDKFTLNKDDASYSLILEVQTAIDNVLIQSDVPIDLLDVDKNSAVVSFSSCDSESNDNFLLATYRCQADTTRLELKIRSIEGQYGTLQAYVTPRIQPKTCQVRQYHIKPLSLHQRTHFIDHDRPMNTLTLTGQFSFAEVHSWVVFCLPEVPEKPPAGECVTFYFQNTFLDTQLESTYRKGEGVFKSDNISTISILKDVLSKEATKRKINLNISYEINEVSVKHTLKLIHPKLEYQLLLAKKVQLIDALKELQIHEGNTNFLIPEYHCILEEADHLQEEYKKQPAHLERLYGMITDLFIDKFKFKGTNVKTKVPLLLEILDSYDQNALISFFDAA
Sequence of UniProt Q6P4E1 (Q6P4E1 whole entry, looked up): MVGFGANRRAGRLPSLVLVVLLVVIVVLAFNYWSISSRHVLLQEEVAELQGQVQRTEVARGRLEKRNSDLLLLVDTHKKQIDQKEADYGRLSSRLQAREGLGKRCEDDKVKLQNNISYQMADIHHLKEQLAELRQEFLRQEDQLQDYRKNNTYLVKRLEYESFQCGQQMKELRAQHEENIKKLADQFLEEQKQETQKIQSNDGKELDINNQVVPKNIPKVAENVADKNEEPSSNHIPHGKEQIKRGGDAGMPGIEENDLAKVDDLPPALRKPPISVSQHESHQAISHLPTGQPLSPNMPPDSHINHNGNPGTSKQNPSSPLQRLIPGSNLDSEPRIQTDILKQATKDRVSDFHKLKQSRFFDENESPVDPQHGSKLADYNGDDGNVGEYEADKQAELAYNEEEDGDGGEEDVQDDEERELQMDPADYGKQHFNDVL
Sequence of UniProt Q00535 (Q00535 whole entry, looked up): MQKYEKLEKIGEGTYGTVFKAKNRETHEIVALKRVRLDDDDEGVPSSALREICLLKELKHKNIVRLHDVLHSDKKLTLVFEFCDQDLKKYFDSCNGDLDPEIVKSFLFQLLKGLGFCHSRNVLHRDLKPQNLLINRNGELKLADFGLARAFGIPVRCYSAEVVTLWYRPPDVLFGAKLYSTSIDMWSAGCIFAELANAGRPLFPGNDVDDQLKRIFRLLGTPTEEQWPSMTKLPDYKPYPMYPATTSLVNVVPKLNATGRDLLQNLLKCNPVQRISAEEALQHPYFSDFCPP
Sequence of UniProt Q13111 (Q13111 whole entry, looked up): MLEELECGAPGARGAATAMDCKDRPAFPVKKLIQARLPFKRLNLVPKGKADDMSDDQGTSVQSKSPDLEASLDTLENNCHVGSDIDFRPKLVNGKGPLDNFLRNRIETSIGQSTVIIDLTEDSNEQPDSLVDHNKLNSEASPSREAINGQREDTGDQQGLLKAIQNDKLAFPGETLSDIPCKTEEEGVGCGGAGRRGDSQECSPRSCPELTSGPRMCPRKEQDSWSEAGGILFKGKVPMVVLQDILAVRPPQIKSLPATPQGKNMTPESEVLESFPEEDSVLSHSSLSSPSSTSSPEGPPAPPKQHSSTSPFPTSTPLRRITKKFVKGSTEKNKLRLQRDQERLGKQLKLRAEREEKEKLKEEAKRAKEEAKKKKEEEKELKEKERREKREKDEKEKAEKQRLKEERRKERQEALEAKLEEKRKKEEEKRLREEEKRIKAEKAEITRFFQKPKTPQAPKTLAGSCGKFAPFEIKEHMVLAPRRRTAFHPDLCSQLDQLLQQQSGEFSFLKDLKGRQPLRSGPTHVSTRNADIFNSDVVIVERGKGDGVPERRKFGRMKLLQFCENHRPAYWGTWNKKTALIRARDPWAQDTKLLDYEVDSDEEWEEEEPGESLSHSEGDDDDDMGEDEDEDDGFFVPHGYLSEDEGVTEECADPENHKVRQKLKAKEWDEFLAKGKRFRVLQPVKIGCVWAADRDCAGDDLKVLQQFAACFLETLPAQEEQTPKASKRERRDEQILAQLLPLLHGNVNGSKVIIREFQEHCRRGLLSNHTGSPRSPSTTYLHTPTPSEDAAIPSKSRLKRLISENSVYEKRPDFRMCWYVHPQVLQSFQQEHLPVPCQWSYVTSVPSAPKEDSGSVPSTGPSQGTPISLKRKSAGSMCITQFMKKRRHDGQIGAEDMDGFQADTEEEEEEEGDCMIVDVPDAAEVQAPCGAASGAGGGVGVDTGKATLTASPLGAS
Sequence of UniProt Q15059 (Q15059 whole entry, looked up): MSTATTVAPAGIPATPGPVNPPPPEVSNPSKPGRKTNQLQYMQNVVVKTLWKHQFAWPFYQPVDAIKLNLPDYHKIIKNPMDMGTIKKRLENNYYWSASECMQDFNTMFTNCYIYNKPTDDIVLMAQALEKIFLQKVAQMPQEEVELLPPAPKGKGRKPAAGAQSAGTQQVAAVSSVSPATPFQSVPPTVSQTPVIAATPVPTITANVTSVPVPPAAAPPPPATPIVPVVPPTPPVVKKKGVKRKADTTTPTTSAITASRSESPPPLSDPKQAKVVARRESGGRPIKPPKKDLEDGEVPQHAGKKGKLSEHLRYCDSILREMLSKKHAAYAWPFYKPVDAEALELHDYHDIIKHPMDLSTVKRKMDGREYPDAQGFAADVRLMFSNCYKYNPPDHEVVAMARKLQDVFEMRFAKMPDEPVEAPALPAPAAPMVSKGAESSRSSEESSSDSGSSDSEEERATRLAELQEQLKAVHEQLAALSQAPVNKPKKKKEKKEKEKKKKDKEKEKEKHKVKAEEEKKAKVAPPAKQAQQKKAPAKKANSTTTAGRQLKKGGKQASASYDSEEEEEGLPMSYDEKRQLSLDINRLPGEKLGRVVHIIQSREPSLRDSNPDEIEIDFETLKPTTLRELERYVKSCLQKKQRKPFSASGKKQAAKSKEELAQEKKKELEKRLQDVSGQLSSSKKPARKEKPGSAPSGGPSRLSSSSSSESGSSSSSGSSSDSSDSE
Sequence of UniProt Q9UEE9 (Q9UEE9 whole entry, looked up): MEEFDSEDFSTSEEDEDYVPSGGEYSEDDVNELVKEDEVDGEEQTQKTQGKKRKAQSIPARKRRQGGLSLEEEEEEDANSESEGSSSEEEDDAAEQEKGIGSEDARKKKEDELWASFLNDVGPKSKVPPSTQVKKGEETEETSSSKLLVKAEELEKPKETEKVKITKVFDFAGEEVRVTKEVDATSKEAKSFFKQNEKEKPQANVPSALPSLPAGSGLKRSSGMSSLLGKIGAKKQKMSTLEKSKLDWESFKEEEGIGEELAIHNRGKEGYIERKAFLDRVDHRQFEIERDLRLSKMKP
Sequence of UniProt P49918 (P49918 whole entry, looked up): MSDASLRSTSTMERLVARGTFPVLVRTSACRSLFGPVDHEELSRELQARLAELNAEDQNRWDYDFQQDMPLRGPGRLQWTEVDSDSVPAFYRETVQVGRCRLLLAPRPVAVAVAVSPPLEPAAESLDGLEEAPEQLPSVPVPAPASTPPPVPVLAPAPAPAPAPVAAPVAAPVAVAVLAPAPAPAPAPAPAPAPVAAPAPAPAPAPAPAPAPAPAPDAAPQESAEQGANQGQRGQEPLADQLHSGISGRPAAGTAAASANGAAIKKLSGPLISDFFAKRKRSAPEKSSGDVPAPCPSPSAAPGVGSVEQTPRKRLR

Row | Target | log2 fold change [1] | log2 fold change [2] | log2 fold change [3] | log2 fold change [4] | log2 fold change [5]
1 | CHCHD1 (UniProt Q96BP2) | 0.131 | 0.055 | -0.039 | -0.014 | -0.081
2 | CDKN1C (UniProt P49918) | 0.124 | 0.058 | -0.029 | 0.134 | 0.048
3 | CHD9 (UniProt Q3L8U1) | -0.018 | -0.111 | 0.075 | -0.012 | –
4 | CEP120 (UniProt Q8N960) | 0.261 | 0.042 | -0.075 | 0.135 | -0.13
5 | BSDC1 (UniProt Q9NW68) | -0.073 | 0.13 | -0.018 | 0.024 | -0.002
6 | CDK17 isoform 2 (UniProt Q00537) | 0.01 | 0.174 | 0.565 (active) | 0.103 | -0.162
7 | CDK2 (UniProt P24941) | -0.02 | 0.006 | 0.248 | 0.202 | 0.039
8 | CASP9 (UniProt P55211) | 0.011 | -0.342 (active) | -0.004 | 0.019 | -0.002
9 | BORCS5 (UniProt Q969J3) | -0.061 | 0.136 | 0.008 | 0.026 | -0.115
10 | BRD3 (UniProt Q15059) | 0.052 | -0.117 | -0.146 | 0.021 | -0.018
11 | CDC25C (UniProt P30307) | -0.019 | -0.271 (active) | 0.009 | 0.026 | -0.01
12 | CHAF1A (UniProt Q13111) | 0.004 | -0.402 (active) | -0.004 | 0.004 | -0.082
13 | ATF7IP2 (UniProt Q5U623) | 0.066 | 0.027 | 0.002 | -0.048 | –
14 | CAMKK2 (UniProt Q96RR4) | 0.081 | -0.325 (active) | 0.074 | -0.02 | 0.039
15 | BTAF1 (UniProt O14981) | 0.01 | -0.45 (active) | 0.003 | -0.008 | -0.031
16 | CDK5RAP2 (UniProt Q96SN8) | 0.042 | -0.156 | 0 | 0.026 | -0.042
17 | CHCHD4 isoform 2 (UniProt Q8N4Q1) | 0.06 | 0.207 | -0.145 | -0.027 | 0.01
18 | CFDP1 (UniProt Q9UEE9) | -0.009 | 0.095 | -0.05 | -0.078 | -0.012
19 | CASC4 (UniProt Q6P4E1) | -0.034 | 0.02 | 0.019 | 0.025 | -0.029
20 | BBS7 (UniProt Q8IWZ6) | -0.006 | -0.354 | 0.133 | -0.015 | -0.007
21 | CALB2 (UniProt P22676) | 0.067 | 0.156 | 0.017 | 0.063 | 0.019
22 | CALM2 (UniProt P0DP24) | 0.008 | -0.027 | 0.064 | -0.121 | -0.048
23 | BRD2 isoform 2 (UniProt P25440) | 0.048 | 0.107 | 0.074 | 0.051 | 0.021
24 | CDK5 (UniProt Q00535) | -0.036 | -0.232 | 0.855 (active) | 0.179 | 0.036
25 | CHD1L (UniProt Q86WJ1) | 0.01 | -0.277 (active) | 0.015 | 0.164 | 0.046
